These results are taken from PubChem BioAssay AID686970 (National Center for Advancing Translational Sciences (NCATS), 2013).

SMILES strings stand for the structures. About 6,000 (1.7%) of roughly 360,000 compounds were called active. Inconclusive results (about 8%) are left out. The call rests on the fitted dose curve; in most records, active means well fitted cell-killing curve with a large enough effect; inconclusive means small, poorly fitted or top-dose-only effect, or effect the other way; inactive means flat fitted curve, though single readings scatter. The list comes from a sample in which actives are over-represented; it also holds similar structures and randomly drawn compounds.
Potency means the concentration at half of the fitted maximal effect.

The test in a line: qHTS for induction of synthetic lethality in tumor cells producing 2HG: qHTS for the HT-1080-NT fibrosarcoma cell line.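 Further: NT is the 2HG producing partner of a matched IDH1 knockdown line; nearly all actives have a fitted effect of over 55% in size.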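 On activity, negative = less viability: 0% = DMSO-treated cells and -100% = media-only wells without cells.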 The note with it: HT-1080-NT fibrosarcoma viability, CellTiter-Glo ATP luminescence, 48 h; series mostly up to 46.1 µM; activity, negative = less viability: at the top concentration. In short, it runs like this: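 Toxicity toward the 2HG-producing NT line was scored as %Activity, normalised to DMSO and no-cell wells, from CellTiter-Glo luminescence after 48 hours' treatment.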
Background: In qHTS, concentration-response curves come from the screen itself.
Take `CC1Cc2[nH][nH]c(=O)c2C(C2CC2)O1` (stereo not given): the “activity, negative = less viability” value was 2.88% (inactive). On the same count and under the same terms, under `COc1ccc(-c2csc(Nc3cccc(C)n3)n2)cc1OC` stands 1.13% (inactive). Turning to `Cc1ccc(-c2ccc(CN3C(C(C)C)C(=O)N(Cc4cn(CCC5OCCCO5)nn4)CCS3(=O)=O)cc2)cc1` (stereo not given), the “activity, negative = less viability” value is -0.2% (inactive). On to `Cc1ccc(S(=O)(=O)N2C[C@H]3n4c(=O)ccc(=O)n4C[C@H](OC(=O)NC4CCCC4)[C@@]3(O)C2)cc1`, for which the “activity, negative = less viability” value was -27.2% (inactive). In the case of `O=C1NC(c2cccc(Cl)c2)Nc2ccccc21` (stereo not given), the Potency is 11.6 µM (active). `CCCCn1nnnc1C(c1ccccc1)N1CCN(c2ccccc2OC)CC1` (stereo not given): the “activity, negative = less viability” value is -0.82% (inactive). Turning to `COc1cccc(CNC(=O)[C@@H]2CCCN2C(=O)[C@@H]2CCCN2C(=O)c2ccccc2)c1`, the “activity, negative = less viability” value is 10.9% (inactive). With `CCCOc1ccccc1C1CC(=O)Nc2cc3c(cc21)OCO3` (stereo not given), the Potency is 8.2 µM (active). Turning to `COc1ccc(CC2c3cc(OC)c(OC)cc3CC[N+]2(C)CCC(=O)OCCCCCOC(=O)CC[N+]2(C)CCc3cc(OC)c(OC)cc3C2Cc2ccc(OC)c(OC)c2)cc1OC` (stereo not given), the Potency is 18.4 µM (active). As to `COc1ccc2[nH]c(C(=O)N/N=C/c3cc(OC)c(OC)c(OC)c3)cc2c1`, the “activity, negative = less viability” value is -5.09% (inactive). Same read-out and setting: the same measure for `COC(=O)c1ccc2nc(C3CCCCC3)c(Cc3cccc(F)c3)n2c1`: -0.226% (inactive). The same measure, in the same setting: under `CC(=O)NN=C(C)c1ccc(NC(=O)C2CC2)cc1` stands -2.35% (inactive). With `Cc1cccc(CN2CCN(C3CN(Cc4cn(Cc5cc(C)cc(C)c5)nn4)S(=O)(=O)C3)CC2)c1` (stereo not given), the “activity, negative = less viability” value was -14% (inactive). Still for that read-out and setting: under `CC(C)(C)OC(=O)N1CCN(C(=O)c2[nH]c(C(F)(F)F)nc2-c2ccccc2)CC1` stands 9.95% (inactive). Same read-out and setting: under `O=C(CCCOc1ccc(Cl)cc1Cl)NNC(=O)C1CCC1` stands -13.1% (inactive). For `Cc1ccc(S(=O)(=O)NN=C2CC(C)(C)CC(=O)C2(C)C)cc1`, the “activity, negative = less viability” value is 6.95% (inactive). Regarding `Cc1oc2c(F)c(F)c(F)c(F)c2c1S(=O)(=O)Nc1cccc(C(F)(F)F)c1`, the Potency was 3.26 µM (active). With `O=c1c2c3c(sc2n(CCN2CCCC2)c(=O)n1Cc1ccccc1)CCCCC3`, the “activity, negative = less viability” value is -1.98% (inactive). Consider `O=C(Nc1nnc(SCc2ccccc2Cl)s1)c1cccc([N+](=O)[O-])c1`, for which the Potency is 18.4 µM (active). Consider `CCOC(=O)C1(C)CCCN(C(=O)c2ccc(F)c(Cl)c2)C1` (stereo not given), for which the “activity, negative = less viability” value is -2.76% (inactive). As for `COc1ccc(CC(=O)Nc2sc(Cc3ccccc3)c(C)c2C(N)=O)cc1`, the “activity, negative = less viability” value is -16.4% (inactive). `Clc1cc(-c2ccc(/C=N/n3cnnc3)o2)ccc1Br`: the “activity, negative = less viability” value is 17.7% (inactive).

Consider `CC(C)Cc1ccc(-c2cc3nc(NCc4cccc(Cl)c4)ccn3n2)cc1`, for which the Potency is 23.1 µM (active).

`COc1cccc(NC(=O)C2(C)CCN2Cc2ccccc2Cl)c1` (stereo not given): the “activity, negative = less viability” value is -22.6% (inactive). `N#Cc1ccc(-c2ccc3nccn3c2)cc1`: the “activity, negative = less viability” value was 11.3% (inactive).

As for `COc1cc(C(O)c2nc(-c3cnn(C)c3)cs2)ccc1F` (stereo not given), the “activity, negative = less viability” value is 4.84% (inactive). `COc1ccc(S(=O)(=O)NC(=O)C2(C)CCN2C(=O)COc2ccc(Cl)cc2)cc1` (stereo not given): the “activity, negative = less viability” value was 15.6% (inactive). Turning to `CN(NC(=O)c1ccccc1F)c1nc(C(F)(F)F)nc2ccccc12`, the Potency is 0.291 µM (active). As for `COc1ccc(C(=O)N/N=C2\CCS(=O)(=O)c3ccc(F)cc32)cc1OC`, the Potency is 20.6 µM (active). As to `COc1cccc(/C=N/Nc2ccc(S(=O)(=O)Nc3ccccc3C(=O)O)cc2[N+](=O)[O-])c1O`, the “activity, negative = less viability” value was -0.335% (inactive).

For `N#Cc1ccc(-c2nc3c(Cl)cc(C(F)(F)F)cn3c2Cc2ccccc2C(F)(F)F)cc1`, the “activity, negative = less viability” value is 13.4% (inactive). Same read-out and setting: the same measure for `COc1cccc(C(O)c2ncc(-c3ccc4ccccc4c3)[nH]2)c1` (stereo not given): -8.84% (inactive). Same read-out and setting: under `COC(=O)c1ccc2nc(-c3cccc(Br)c3)c(Cc3ccc(OC)cc3C)n2c1` stands -1.34% (inactive).

For the compound `CCCCN(C=O)c1c(CC)nc2c(OCc3ccccc3C(=O)OC)cccn12`, the “activity, negative = less viability” value was -26.4% (inactive). Consider `COc1ccccc1NC(=O)COC(=O)COc1ccccc1F`, for which the “activity, negative = less viability” value was 1.92% (inactive). Regarding `COc1ccc(Nc2ccc3ccccc3c2)cc1`, the “activity, negative = less viability” value is -25.9% (inactive). Consider `O=C(Nc1cccc(-c2cccc(Cl)c2)c1)C1CCN(C2CCC2)CC1`, for which the Potency was 25.9 µM (active).

For the compound `COc1ccc(C(=O)NCC[N+](C)(C)C)cc1`, the “activity, negative = less viability” value was 21.8% (inactive). Same read-out and setting: the same measure for `N/C(=N/O)c1cccn1Cc1ccccc1[N+](=O)[O-]`: 10.5% (inactive); for `CCCCNC(=O)C[C@@H]1C[C@@]2(C(=O)OCC)CCC=C2N(Cc2cccc3ccccc23)C1=O`: -3.48% (inactive); for `CCC1OC(C2CC2)CC2=C1C(=O)OC(C)(C)O2` (stereo not given): 14.2% (inactive).

Consider `CCCOc1ccc(F)cc1-c1cc(C(=O)Nc2ccc(F)cc2)[nH]n1`, for which the “activity, negative = less viability” value is -17% (inactive).

With `COc1ccc(CCNC(=O)NS(=O)(=O)c2ccc(C)cc2)cc1OC`, the “activity, negative = less viability” value was 17.1% (inactive).

As to `COc1ccccc1N1CC(C(=O)Nc2ccc(S(=O)(=O)N3CCOCC3)cc2)CC1=O` (stereo not given), the “activity, negative = less viability” value is 11.5% (inactive). With `Cc1ccc(S(=O)(=O)N2C[C@H]3C(=O)C[C@@H](c4cccc5ccccc45)N(S(=O)(=O)c4ccc(C)cc4)[C@H]3C[C@H]2c2ccc(Cl)cc2)cc1`, the “activity, negative = less viability” value was -0.387% (inactive).

Take `CCCCCCN1CCN(C2CN(Cc3cn(Cc4ccc(F)cc4)nn3)S(=O)(=O)C2)CC1` (stereo not given): the “activity, negative = less viability” value was 0.0762% (inactive).

As for `COc1cccc(CN2CCC(C(=O)NC(c3ccc4c(c3)OCO4)c3ccccn3)CC2)c1` (stereo not given), the “activity, negative = less viability” value is 2.22% (inactive). `CO[C@@H]1CN(C)C(=O)c2cc(NC(=O)Nc3cc(F)ccc3F)ccc2OC[C@H](C)N(C(=O)c2ccccn2)C[C@@H]1C`: the “activity, negative = less viability” value is 2.75% (inactive). Same read-out and setting: the same measure for `O=C(NC1C2CC3CC(C2)CC1C3)c1ccc(N2CCNCC2)c([N+](=O)[O-])c1` (stereo not given): 20.4% (inactive); for `CCC(C)CN1C(=O)CN(S(C)(=O)=O)CC1(C)C(=O)Nc1ccc2c(c1)OCCO2` (stereo not given): -1.35% (inactive).
